Experiment in all cases: NCI-60 one-dose screen, 48 h (100 = growth as untreated, 0 = no growth, -100 = all killed)
What all share (conditions): 10 µM unless noted

Assay [1] concerns HCT-15 colon.
Assay [2] relates to HT29 colon.
In assay [3] the test system is SNB-75 CNS.
For assay [4], the system named is SNB-19 CNS.
Assay [5] has as its system U251 CNS.
For assay [6], the system named is PC-3 prostate.
The subject of assay [7] is SK-MEL-5 melanoma.
Assay [8] has as its system UACC-62 melanoma.
Assay [9] has as its system LOX IMVI melanoma.
In assay [10] the test system is SK-MEL-28 melanoma.
Assay [11] relates to SK-MEL-2 melanoma.
The subject of assay [12] is EKVX NSCLC.
Assay [13] has as its system SN12C renal.
Assay [14] deals with UO-31 renal.
Assay [15] deals with TK-10 renal.
In assay [16] the test system is ACHN renal.
Assay [17] concerns CAKI-1 renal.
The subject of assay [18] is A498 renal.
The subject of assay [19] is CCRF-CEM leukemia.
Assay [20] relates to MOLT-4 leukemia.

SMILES strings stand for the structures. About 83,000 compounds went through this panel and 20% of them were active in at least one assay; those are over-represented in the sample as a whole.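 Testing used 96-well plates and a 48-hour single-concentration exposure. Example: -40 means 40% of the starting cells died.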 A number with no mark means an inactive call. The source made the active and inactive calls. How the source made its calls: active means growth percent below 10; inactive means the rest.

On to `Cn1c(COC(=O)NCCN2CCOCC2)nc2c(N3CCOCC3)nc(-c3ccccc3)nc21`, for which the growth was -39.4% (active) in assay [1]; -58.1% (active) in assay [2]; -3.92% (active) in assay [3]; 48.7% in assay [4]; -52.5% (active) in assay [5]; -71.2% (active) in assay [6]. In addition, the growth in assay [7] is -93.6% (active); in assay [8], -93.6% (active); in assay [9], -87.2% (active); in [10] it was -97.6% (active); in assay [11], -59.8% (active); in assay [12], -62.6% (active). Further, the growth is -81.2% (active) in assay [13]; -100% (active) in assay [14]; -78.8% (active) in assay [15]; -100% (active) in assay [16]; -94.8% (active) in [17]; 30.7% in assay [18]. Also, the growth in [19] was -10.9% (active); in assay [20] it was -16.2% (active).
In the case of `O=C(CN1CCOCC1)Nc1ccc2ncnc(Nc3ccc(Oc4cccc(F)c4)c(Cl)c3)c2c1`, the growth in assay [1] is 72.8%; in assay [2], 83.5%; in [3] it was 79.5%; in [4] it was 73.2%; in assay [5], 85.7%; in [6] it was 59.3%. The growth in assay [7] was 68.5%; in assay [8] it was 76.7%; in assay [9] it was 80.4%; in assay [10], 83%; in [11] it was 93.6%; in assay [12], 29.8%. Moreover, the growth was 48.9% in assay [13]; 31.6% in [14]; 39.5% in assay [15]; 24.1% in assay [16]; 38.3% in [17]; 63.2% in assay [18]. Moreover, the growth in assay [19] is 82.3%; in assay [20] it was 64.8%.
For the compound `FC(F)(F)Oc1cccc(-c2cc(NCCCCCCNc3cc(-c4cccc(OC(F)(F)F)c4)nc4ccc(N5CCCC5)cc34)c3cc(N4CCCC4)ccc3n2)c1`, the growth in [1] is -57.5% (active); in [2], -27.7% (active); in assay [3], -4.49% (active); in assay [4] it was -68.3% (active); in assay [5] it was -90.2% (active); in [6], -22.2% (active). Also, the growth is -62.4% (active) in [7]; -92.1% (active) in [8]; -71.1% (active) in assay [9]; -93.7% (active) in assay [10]; 2.93% (active) in assay [11]; -54.4% (active) in assay [12]. Moreover, the growth in [13] was -81.4% (active); in [14], 35%; in assay [15], -89.7% (active); in [16], -15.6% (active); in [17], 5.91% (active); in [18], 21.8%. Further, the growth is -32.1% (active) in [19] and -35.6% (active) in assay [20].
Regarding `CC[C@H](C)[C@@H]1NC(=O)[C@H](Cc2ccc(O)cc2)N(C)C(=O)[C@H](Cc2ccccc2)NC(=O)CN(C)C(=O)[C@@H]2CCCN2C(=O)[C@@H](Cc2ccccc2)N(C)C(=O)[C@H](CC(C)C)NC1=O`, the growth in assay [1] is 41.5%; in assay [2], 4.78% (active); in assay [3], -11.6% (active); in assay [4], -8.3% (active); in assay [5], 6.02% (active); in [6], 2.42% (active). For the same compound, the growth in [7] is -67.2% (active); in assay [8], -28.8% (active); in [9], -18.6% (active); in assay [10], -43.8% (active); in assay [11], -50.4% (active); in [12], -3.63% (active). The growth in assay [13] is -13.7% (active); in [14] it was 44.4%; in assay [15], 6.34% (active); in assay [16], 4.52% (active); in assay [17] it was 11.4%; in assay [18], -3.73% (active). The growth is -7.96% (active) in assay [19] and 2.71% (active) in assay [20].
With `FC(F)(F)c1cccc(Oc2ccc(Nc3ncnc4ccc(OCCCN5CCOCC5)cc34)cc2Cl)c1`, the growth is -40.4% (active) in [1]; 5% (active) in assay [2]; 75.2% in assay [3]; 61.1% in assay [4]; 40.3% in [5]; 49.1% in assay [6]. Also, the growth in assay [7] was 59.2%; in assay [8], 76.1%; in [9], -36% (active); in [10], 21.3%; in assay [11], 82.7%; in [12] it was 32.7%. Also, the growth in [13] was 39.6%; in [14], 21.6%; in [15], 46%; in assay [16] it was 23.9%; in [17], 35.6%; in assay [18] it was 63.1%. The values for the growth in assay [19] and in assay [20] were -16.4% (active) and 34.3%, respectively.
For the compound `CC(=O)c1c[nH]c2ccc(-c3ccnc(Nc4ccc(NC(=O)C5CCCC5)c(CN5CCOCC5)c4)n3)cc12`, the growth is -21.9% (active) in assay [1]; 6.97% (active) in [2]; -81.4% (active) in assay [3]; -6.49% (active) in [4]; 10.7% in [5]; 2.51% (active) in assay [6]. Also, the growth in [7] was -74.6% (active); in [8], -90.1% (active); in [9], -54.2% (active); in [10], -62.4% (active); in [11], -54.3% (active); in [12], -47.3% (active). In addition, the growth in assay [13] was -8.98% (active); in assay [14] it was 2.12% (active); in [15] it was 0.0909% (active); in assay [16], -5.66% (active); in assay [17], 0.231% (active); in [18], -85.1% (active). Further, the growth in assay [19] was -11.5% (active); in [20], -16.2% (active).

(Values after PubChem BioAssay (NCI).)
